In paper PMC7862700, “An all-to-all approach to the identification of sequence-specific readers for epigenetic DNA modifications on cytosine”:

What was measured:
Assay in all cases: DAPPL (digital affinity profiling via proximity ligation, sequencing); 10 mM Tris-HCl pH 7.5, 50 mM NaCl, 1 mM DTT, 4% glycerol, room temperature, 30 min; GST-TFs on glutathione beads, 16-mer random dsDNA library, 0.1% formaldehyde crosslink after washing; high values mean tight binding
FEV = molecular target: T1, FEV (Homo sapiens, UniProt Q99581 1-238); settings: protein: recombinant; tags: N-terminal GST; dsDNA, one strand shown
T1 sequence: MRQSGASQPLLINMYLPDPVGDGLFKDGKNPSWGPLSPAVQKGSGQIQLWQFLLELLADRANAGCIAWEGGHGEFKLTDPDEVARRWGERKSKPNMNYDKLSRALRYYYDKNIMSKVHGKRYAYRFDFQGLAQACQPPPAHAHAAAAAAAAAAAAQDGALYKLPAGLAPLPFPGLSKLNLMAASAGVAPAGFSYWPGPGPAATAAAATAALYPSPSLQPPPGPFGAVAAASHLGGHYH
Summary of the method: (§1)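 Binding signal is each hexamer's read frequency for a factor divided by its frequency in the tag-only sample. The factors were GST-fused human transcription factors from yeast, captured on glutathione beads, DNA-barcoded and pooled with that sample. Pools were incubated with 200 nmole of a random double-stranded 16-mer DNA library in Tris/NaCl/DTT/glycerol buffer at room temperature for 30 min, then washed, crosslinked with 0.1% formaldehyde, proximity-ligated with BsaI/T4 ligase (1 h, 37 °C), PCR-amplified and sequenced on an Illumina NextSeq500.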

ETV5 = ETV5 (Homo sapiens, UniProt P41161 1-510); settings: protein: recombinant; tags: N-terminal GST; dsDNA, one strand shown
Summary of the method: as §1

HSF1 = HSF1 (Homo sapiens, UniProt Q00613 1-529); settings: protein: recombinant; tags: N-terminal GST; chain copies: 3; dsDNA, one strand shown
Summary of the method: as §1

SPIC = molecular target: T2, SPIC (Homo sapiens, UniProt Q8N5J4 1-248); settings: protein: recombinant; tags: N-terminal GST; dsDNA, one strand shown
T2 sequence: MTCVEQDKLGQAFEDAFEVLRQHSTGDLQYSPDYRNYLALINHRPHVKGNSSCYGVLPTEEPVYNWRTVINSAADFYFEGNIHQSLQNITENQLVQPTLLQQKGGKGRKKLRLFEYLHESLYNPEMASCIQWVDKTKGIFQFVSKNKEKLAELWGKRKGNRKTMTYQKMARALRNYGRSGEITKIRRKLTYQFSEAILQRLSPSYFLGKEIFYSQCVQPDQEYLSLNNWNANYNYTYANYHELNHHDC
Summary of the method: as §1

ELF4 = ELF4 (Homo sapiens, UniProt Q99607 1-663); settings: protein: recombinant; tags: N-terminal GST; dsDNA, one strand shown
Summary of the method: as §1

ELK4 = molecular target: T3, ELK4 (Homo sapiens, UniProt P28324-2 1-405); settings: protein: recombinant; tags: N-terminal GST; dsDNA, one strand shown
T3 sequence: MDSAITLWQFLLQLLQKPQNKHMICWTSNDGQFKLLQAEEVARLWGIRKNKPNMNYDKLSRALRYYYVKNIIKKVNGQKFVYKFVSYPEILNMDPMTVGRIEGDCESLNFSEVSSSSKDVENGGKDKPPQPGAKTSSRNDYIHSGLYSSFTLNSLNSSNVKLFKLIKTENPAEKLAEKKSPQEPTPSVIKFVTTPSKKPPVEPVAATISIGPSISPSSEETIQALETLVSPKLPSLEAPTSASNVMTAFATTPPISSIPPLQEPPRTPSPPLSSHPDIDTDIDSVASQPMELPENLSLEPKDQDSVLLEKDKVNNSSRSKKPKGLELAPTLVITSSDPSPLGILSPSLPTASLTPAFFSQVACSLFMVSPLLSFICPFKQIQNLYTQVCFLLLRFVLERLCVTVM
Summary of the method: as §1

ETV2 = molecular target: T4, ETV2 (Homo sapiens, UniProt O00321 1-342); settings: protein: recombinant; tags: N-terminal GST; dsDNA, one strand shown
T4 sequence: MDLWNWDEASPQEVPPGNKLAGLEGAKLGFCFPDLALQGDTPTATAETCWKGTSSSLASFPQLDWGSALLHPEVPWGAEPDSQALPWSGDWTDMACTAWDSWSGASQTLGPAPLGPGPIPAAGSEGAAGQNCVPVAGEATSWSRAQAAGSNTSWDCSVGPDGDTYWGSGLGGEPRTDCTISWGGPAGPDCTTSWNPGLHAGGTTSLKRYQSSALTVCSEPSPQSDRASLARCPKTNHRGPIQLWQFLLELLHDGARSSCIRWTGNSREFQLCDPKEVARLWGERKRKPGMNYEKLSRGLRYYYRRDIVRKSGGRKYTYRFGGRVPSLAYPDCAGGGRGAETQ
Summary of the method: as §1

ELF3 = molecular target: T5, ELF3 (Homo sapiens, UniProt P78545 1-371); settings: protein: recombinant; tags: N-terminal GST; dsDNA, one strand shown
T5 sequence: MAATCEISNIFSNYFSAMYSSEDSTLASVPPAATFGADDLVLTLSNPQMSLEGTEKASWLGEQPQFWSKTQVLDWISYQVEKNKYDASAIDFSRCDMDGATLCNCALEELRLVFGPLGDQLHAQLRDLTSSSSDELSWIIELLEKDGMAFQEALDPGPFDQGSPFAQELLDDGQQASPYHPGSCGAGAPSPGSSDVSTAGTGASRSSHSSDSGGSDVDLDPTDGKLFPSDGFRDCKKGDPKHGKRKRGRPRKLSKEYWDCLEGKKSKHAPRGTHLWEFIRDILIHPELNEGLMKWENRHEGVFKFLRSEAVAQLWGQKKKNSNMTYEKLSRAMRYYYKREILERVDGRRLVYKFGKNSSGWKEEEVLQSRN
Summary of the method: as §1

CRX = CRX (Homo sapiens, UniProt O43186 1-299); settings: protein: recombinant; tags: N-terminal GST; dsDNA, one strand shown
Summary of the method: as §1

ETV1 = ETV1 (Homo sapiens, UniProt P50549 1-477); settings: protein: recombinant; tags: N-terminal GST; dsDNA, one strand shown
Summary of the method: as §1

ERF = molecular target: T6, ERF (Homo sapiens, UniProt P50548 1-548); settings: protein: recombinant; tags: N-terminal GST; dsDNA, one strand shown
T6 sequence: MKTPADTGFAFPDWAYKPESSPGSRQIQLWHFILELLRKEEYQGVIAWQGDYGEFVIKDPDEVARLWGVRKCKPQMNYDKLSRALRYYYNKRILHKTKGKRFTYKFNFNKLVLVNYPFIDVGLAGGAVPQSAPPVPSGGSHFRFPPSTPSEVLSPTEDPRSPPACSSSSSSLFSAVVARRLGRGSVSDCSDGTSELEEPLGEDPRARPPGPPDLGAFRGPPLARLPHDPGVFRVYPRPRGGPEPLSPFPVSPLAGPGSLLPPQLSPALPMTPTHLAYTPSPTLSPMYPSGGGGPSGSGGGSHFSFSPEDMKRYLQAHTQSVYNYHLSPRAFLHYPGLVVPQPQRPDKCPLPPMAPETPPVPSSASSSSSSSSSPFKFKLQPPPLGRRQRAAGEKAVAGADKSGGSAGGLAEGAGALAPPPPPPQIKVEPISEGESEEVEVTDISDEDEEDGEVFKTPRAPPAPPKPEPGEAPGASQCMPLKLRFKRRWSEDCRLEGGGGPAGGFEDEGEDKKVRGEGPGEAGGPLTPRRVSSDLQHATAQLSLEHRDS
Summary of the method: as §1

ETV3L = molecular target: T7, ETV3L (Homo sapiens, UniProt Q6ZN32 1-361); settings: protein: recombinant; tags: N-terminal GST; dsDNA, one strand shown
T7 sequence: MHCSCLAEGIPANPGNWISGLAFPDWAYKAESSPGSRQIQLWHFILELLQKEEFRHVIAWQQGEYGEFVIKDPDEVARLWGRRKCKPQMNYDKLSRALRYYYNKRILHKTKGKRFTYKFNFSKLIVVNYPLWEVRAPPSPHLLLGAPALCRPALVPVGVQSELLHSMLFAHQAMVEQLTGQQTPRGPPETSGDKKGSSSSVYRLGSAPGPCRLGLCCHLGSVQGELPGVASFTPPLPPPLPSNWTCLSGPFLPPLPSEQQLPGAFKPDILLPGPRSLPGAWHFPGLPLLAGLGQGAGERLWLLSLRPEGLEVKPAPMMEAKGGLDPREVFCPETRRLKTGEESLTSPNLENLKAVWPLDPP
Summary of the method: as §1

ETS2 = molecular target: T8, ETS2 (Homo sapiens, UniProt P15036 1-469); settings: protein: recombinant; tags: N-terminal GST; dsDNA, one strand shown
T8 sequence: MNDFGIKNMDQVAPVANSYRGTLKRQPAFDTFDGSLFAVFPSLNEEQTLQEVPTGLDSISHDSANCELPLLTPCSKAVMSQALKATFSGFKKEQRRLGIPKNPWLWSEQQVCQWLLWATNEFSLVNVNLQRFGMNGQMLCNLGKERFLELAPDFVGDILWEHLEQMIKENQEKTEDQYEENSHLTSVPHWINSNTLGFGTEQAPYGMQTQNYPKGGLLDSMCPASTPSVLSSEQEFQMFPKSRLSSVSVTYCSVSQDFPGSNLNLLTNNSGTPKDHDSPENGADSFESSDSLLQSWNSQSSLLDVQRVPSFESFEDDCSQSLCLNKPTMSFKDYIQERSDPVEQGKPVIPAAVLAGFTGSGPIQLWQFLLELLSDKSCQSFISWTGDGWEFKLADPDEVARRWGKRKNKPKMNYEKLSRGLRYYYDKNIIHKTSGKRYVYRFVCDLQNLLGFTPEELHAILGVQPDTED
Summary of the method: as §1

SPDEF = molecular target: T9, SPDEF (Homo sapiens, UniProt O95238 1-335); settings: protein: recombinant; tags: N-terminal GST; dsDNA, one strand shown
T9 sequence: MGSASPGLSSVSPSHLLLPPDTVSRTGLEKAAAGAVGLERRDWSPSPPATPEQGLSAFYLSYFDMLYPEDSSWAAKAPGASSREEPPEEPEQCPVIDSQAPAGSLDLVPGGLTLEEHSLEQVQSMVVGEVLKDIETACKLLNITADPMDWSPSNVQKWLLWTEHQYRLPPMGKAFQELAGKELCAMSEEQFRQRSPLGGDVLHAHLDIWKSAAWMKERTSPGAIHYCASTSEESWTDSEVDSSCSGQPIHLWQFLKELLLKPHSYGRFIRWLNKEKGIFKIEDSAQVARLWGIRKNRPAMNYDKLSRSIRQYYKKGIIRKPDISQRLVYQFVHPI
Summary of the method: as §1

ETV7 = molecular target: T10, ETV7 (Homo sapiens, UniProt Q9Y603 1-341); settings: protein: recombinant; tags: N-terminal GST; dsDNA, one strand shown
T10 sequence: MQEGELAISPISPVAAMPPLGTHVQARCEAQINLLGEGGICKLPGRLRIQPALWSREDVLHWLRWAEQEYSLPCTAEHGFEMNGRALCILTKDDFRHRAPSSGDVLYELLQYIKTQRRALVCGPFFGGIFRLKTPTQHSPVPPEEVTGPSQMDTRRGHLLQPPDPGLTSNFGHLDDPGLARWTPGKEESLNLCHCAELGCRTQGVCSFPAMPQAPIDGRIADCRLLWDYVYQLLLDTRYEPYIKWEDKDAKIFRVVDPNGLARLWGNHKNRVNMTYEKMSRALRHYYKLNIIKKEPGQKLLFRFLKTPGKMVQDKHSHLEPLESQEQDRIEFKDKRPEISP
Summary of the method: as §1

ELF5 = molecular target: T11, ELF5 (Homo sapiens, UniProt Q9UKW6-2 1-255); settings: protein: recombinant; tags: N-terminal GST; dsDNA, one strand shown
T11 sequence: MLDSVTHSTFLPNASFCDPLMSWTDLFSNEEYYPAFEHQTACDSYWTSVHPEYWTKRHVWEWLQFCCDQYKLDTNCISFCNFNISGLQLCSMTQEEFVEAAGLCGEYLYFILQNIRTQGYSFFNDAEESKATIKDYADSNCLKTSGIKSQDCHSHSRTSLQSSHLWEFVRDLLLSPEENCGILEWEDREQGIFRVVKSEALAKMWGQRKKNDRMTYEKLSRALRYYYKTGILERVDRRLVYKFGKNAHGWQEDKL
Summary of the method: as §1

ETV3 = molecular target: T12, ETV3 (Homo sapiens, UniProt P41162-2 1-143); settings: protein: recombinant; tags: N-terminal GST; dsDNA, one strand shown
T12 sequence: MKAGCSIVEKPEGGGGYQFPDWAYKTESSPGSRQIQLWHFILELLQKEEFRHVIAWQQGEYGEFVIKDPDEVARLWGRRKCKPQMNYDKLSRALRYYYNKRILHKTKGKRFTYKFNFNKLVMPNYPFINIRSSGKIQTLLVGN
Summary of the method: as §1

ETV6 = ETV6 (Homo sapiens, UniProt P41212 1-452); settings: protein: recombinant; tags: N-terminal GST; dsDNA, one strand shown
Summary of the method: as §1

Sequence of ETV1 (P50549 whole entry): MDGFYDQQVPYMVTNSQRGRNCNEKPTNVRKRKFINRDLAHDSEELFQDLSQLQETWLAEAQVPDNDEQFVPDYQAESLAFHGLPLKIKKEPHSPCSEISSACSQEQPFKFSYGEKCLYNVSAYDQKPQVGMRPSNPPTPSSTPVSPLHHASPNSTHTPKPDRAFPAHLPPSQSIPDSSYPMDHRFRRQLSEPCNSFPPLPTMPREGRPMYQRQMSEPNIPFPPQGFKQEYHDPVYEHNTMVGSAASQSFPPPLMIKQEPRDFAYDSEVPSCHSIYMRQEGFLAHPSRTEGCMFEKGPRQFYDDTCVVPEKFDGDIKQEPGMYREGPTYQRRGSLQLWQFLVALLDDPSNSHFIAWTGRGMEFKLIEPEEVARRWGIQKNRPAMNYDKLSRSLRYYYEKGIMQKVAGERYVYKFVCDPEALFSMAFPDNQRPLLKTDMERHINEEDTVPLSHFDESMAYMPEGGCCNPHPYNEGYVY
Sequence of ELF4 (Q99607 whole entry): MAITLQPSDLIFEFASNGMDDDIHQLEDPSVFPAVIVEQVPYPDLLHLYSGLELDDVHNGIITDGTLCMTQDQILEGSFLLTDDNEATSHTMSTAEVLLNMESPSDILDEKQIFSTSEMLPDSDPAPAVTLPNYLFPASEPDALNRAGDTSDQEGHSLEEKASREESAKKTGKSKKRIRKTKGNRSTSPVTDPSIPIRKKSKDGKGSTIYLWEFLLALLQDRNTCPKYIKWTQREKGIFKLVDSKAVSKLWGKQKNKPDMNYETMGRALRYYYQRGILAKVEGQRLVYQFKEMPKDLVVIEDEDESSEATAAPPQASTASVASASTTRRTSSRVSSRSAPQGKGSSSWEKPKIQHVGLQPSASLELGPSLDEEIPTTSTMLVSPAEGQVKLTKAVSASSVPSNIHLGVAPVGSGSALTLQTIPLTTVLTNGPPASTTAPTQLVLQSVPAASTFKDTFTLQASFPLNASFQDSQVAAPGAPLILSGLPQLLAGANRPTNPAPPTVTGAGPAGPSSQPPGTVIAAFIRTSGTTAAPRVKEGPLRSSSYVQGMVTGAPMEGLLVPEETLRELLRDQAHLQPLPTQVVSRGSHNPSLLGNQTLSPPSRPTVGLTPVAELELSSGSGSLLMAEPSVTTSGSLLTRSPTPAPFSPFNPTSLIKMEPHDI
Sequence of ETV6 (P41212 whole entry): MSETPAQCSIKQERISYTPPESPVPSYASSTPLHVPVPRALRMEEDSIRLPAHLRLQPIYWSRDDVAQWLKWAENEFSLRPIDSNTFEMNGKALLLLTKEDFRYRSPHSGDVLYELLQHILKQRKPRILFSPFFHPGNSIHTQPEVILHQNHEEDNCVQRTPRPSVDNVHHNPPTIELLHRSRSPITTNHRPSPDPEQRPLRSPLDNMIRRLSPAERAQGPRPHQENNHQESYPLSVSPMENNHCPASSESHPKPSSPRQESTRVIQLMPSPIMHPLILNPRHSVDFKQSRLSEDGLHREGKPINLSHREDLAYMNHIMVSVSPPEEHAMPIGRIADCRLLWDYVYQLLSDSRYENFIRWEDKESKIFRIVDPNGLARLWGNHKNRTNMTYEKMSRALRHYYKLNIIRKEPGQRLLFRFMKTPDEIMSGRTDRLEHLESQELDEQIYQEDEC
Sequence of ETV5 (P41161 whole entry): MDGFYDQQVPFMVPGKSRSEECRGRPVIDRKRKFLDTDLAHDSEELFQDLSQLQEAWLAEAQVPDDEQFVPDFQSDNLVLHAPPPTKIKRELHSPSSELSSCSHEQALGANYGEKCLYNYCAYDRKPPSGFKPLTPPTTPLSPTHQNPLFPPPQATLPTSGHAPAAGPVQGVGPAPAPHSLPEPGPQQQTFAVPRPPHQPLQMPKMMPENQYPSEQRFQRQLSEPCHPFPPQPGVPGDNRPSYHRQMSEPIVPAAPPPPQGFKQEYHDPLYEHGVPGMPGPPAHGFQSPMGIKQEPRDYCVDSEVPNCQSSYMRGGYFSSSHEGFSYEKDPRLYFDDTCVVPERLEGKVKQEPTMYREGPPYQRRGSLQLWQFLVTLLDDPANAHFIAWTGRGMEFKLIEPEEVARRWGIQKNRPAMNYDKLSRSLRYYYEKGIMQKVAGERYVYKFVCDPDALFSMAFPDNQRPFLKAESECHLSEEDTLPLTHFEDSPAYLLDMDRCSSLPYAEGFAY
Sequence of HSF1 (Q00613 whole entry): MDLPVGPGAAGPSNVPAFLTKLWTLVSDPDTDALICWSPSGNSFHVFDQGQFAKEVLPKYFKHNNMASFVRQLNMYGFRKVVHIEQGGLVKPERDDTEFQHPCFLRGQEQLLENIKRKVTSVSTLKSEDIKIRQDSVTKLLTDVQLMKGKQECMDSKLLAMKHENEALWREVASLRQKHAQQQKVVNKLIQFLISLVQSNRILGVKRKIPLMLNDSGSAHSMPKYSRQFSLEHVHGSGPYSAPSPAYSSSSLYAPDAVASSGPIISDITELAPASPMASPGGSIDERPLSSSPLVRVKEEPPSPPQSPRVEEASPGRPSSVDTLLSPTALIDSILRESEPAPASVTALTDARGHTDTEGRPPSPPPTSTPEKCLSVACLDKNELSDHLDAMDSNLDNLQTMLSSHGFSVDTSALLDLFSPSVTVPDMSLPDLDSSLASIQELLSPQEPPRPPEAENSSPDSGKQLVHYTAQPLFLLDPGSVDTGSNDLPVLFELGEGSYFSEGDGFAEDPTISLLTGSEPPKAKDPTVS
Sequence of CRX (O43186 whole entry): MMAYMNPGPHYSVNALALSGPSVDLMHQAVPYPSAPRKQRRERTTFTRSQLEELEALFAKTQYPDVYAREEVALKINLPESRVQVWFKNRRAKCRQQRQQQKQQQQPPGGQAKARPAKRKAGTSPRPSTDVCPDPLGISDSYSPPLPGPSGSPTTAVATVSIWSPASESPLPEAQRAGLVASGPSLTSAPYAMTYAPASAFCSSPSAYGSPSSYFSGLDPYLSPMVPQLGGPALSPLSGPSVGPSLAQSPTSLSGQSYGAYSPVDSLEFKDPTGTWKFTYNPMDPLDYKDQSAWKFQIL

With GCTTCG the binding signal (FEV) was 1.26 fold enrichment (6-mer frequency, TF over GST control), the binding signal (ETV5) was 1.29 fold enrichment (6-mer frequency, TF over GST control) and the binding signal (HSF1) was 1.6 fold enrichment (6-mer frequency, TF over GST control). The binding signal (SPIC) was 1.17 fold enrichment (6-mer frequency, TF over GST control), the binding signal (ELF4) was 1.26 fold enrichment (6-mer frequency, TF over GST control) and the binding signal (ELK4) was 1.38 fold enrichment (6-mer frequency, TF over GST control). The binding signal (ETV2) was 1.33 fold enrichment (6-mer frequency, TF over GST control), the binding signal (ELF3) was 1.47 fold enrichment (6-mer frequency, TF over GST control) and the binding signal (CRX) was 1.25 fold enrichment (6-mer frequency, TF over GST control). For the same sequence, the binding signal (ETV1) was 1.29 fold enrichment (6-mer frequency, TF over GST control), the binding signal (ERF) was 1.56 fold enrichment (6-mer frequency, TF over GST control) and the binding signal (ETV3L) was 1.31 fold enrichment (6-mer frequency, TF over GST control). For the same sequence, the binding signal (ETS2) was 1.32 fold enrichment (6-mer frequency, TF over GST control), the binding signal (SPDEF) was 1.35 fold enrichment (6-mer frequency, TF over GST control) and the binding signal (ETV7) was 1.44 fold enrichment (6-mer frequency, TF over GST control). For the same sequence, the binding signal (ELF5) was 1.3 fold enrichment (6-mer frequency, TF over GST control), the binding signal (ETV3) was 1.37 fold enrichment (6-mer frequency, TF over GST control) and the binding signal (ETV6) was 1.29 fold enrichment (6-mer frequency, TF over GST control).
